# Only a selection was taken, and hits are over-represented in it overall.
# Tg IFNy HTS – inhibitors of Toxoplasma gondii growth with IFN-gamma; activity change, negative = inhibition, % (concentration not given with the values); Toxoplasma gondii growth in IFN-gamma-treated host cells; active compounds read low; 69,000 compounds, 3.8% hits; in the data active = activity change below about -70%, passing the limit was not always enough;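 note: host cells are HeLa cells infected with Toxoplasma gondii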
# * hit, by the source's call; i = inactive.
SMILES,Tg IFNy HTS
Nc1ccn([C@@H]2O[C@H](CO)[C@@H](O)[C@H]2O)c(=O)n1,10.8
C=CCOCC1c2nnn(CC)c2CCN1Cc1c(C)noc1C (stereo not given),64.9
O=C(O)c1c2c(nc3ccccc13)CSc1ccc(Cl)cc1-2,23.0
O=C(Nc1ccc(F)cc1)N1C[C@@H]2N[C@H](C1)C2c1ccc(/C=C/c2ccccc2)cc1 (stereo not given in full),-42.9
CNC(=O)[C@@H]1C[C@@H](N)CN1C(=O)c1ccc(CSc2ccccn2)cc1,2.5
Cc1nc(CN2CCOCC3(CNCCO3)C2)cs1 (stereo not given),-89.8*
O=C(Cc1ccc(Cl)cc1)N1CC2(CCN(Cc3ccc(C(F)(F)F)cc3)CC2)C1,-79.6*
COc1ccc(-c2nc(CNS(=O)(=O)c3ccc(C)cc3C)c(C)o2)cc1,8.9
CC[C@H](C)Nc1c(C(=O)OC)c(=O)[nH]c2c(Cl)cccc12,-1.6
Oc1ccc(-c2cnn3cccnc23)cc1,-6.2
Nc1cnc(-c2ccc(-c3ccn[nH]3)cc2)cn1,-39.6
COc1ccc(S(=O)(=O)Nc2ccc3c(c2)C(=O)N([C@H](C)CO)C[C@@H](C)[C@@H](CN(C)S(=O)(=O)c2ccc(Cl)cc2)OCCCC[C@@H](C)O3)cc1,-110.5*
C[C@@H]1CN([C@H](C)CO)C(=O)c2c(c3ccccc3n2C)-c2ccccc2CO[C@H]1CN(C)Cc1cccc(C(F)(F)F)c1,-74.4*
COc1ccc(C#Cc2cccc(-c3nc(C(=O)NCCCN4CCOCC4)cc4c3[C@@H](CCO)N(S(=O)C(C)(C)C)C4)c2)cc1OC (stereo not given in full),23.3
CC(C)N1CCN(CCn2ccnc2-c2nccn2C)CC1,30.3
CCc1ccc(-c2cc3c(=O)n(Cc4nc(-c5ccc(OC(C)C)cc5)oc4C)ccn3n2)cc1,32.2
COc1ccc(-c2nc3c(s2)CN(S(=O)(=O)c2c(C)cc(C)cc2C)CC3)cc1,4.5
CN1CCC2(COCCN(S(=O)(=O)c3ccc(F)cc3)C2)C1 (stereo not given),92.4
CCn1c(C2CCN(C(=O)Nc3ccc(OC)c(OC)c3)CC2)nn(C)c1=O,-4.6
CCOC(=O)c1ccccc1NCn1nc(-c2ccccc2Br)oc1=S,162.2
Cc1noc(C)c1C(=O)NCc1ccc2c(c1)OCO2,-39.7
CCS(=O)(=O)N1C[C@H]2CN(c3ccsc3)C(=O)[C@H]2C1,10.1
Cc1ccc(S(=O)(=O)Nc2cc(=O)[nH]c(SCc3ccccc3Cl)n2)cc1,-1.6
C[C@H]1CN([C@@H](C)CO)S(=O)(=O)c2ccc(C#CC(C)(C)O)cc2O[C@@H]1CN(C)Cc1ccc(F)cc1,-1.9
CCc1nnsc1C(=O)NC1CCN(Cc2cc(-c3ccc(F)cc3)nn2C)CC1,14.3
SMILES,Tg IFNy HTS
Cc1ccc(NC(=O)c2c(O)c3cccnc3n(-c3ccc(F)cc3)c2=O)cc1F,88.9
COc1ccc(-c2oc3cc(OC)c(OC)c(OC)c3c(=O)c2OC)cc1OC,-19.4
Cc1ccc(C)c(-c2coc(-c3ccc(NC(=O)Nc4ccccc4F)cc3)n2)c1,-34.9
Cc1cc(C)cc(C(=O)Nc2ccc(-c3nc(Cn4nc(C)cc4C)c(C)o3)cc2)c1,-97.0*
O=C(/C=C/c1ccc(Cl)cc1)NCCc1ccccc1,-12.5
CC(=O)Nc1ccc(C)cc1S(=O)(=O)N1CCC2(CC1)Nc1ccc(C)c(C)c1-n1cccc12,-2.7
Cc1ccc(NC(=O)C(=O)NCCc2sc(-c3ccc(Cl)cc3)nc2C)cc1,261.5
CN(C)C(=O)c1cccc(-c2ccc(C3[C@@H]4CN(Cc5ccccc5F)C[C@H]3N4)cc2)c1 (stereo not given in full),-5.6
CC1=C(C(=O)Nc2ccc(Br)cc2F)C2(CCN(S(C)(=O)=O)CC2)OC1=O,3.8
CN(C)Cc1cn(CC2CCN(C(=O)c3ccc4[nH]ccc4c3)CC2)nn1,-37.2
COc1cccc(C2CCCCN2S(=O)(=O)N2CCC(OC)CC2)c1 (stereo not given),-67.4
CC(CC(=O)Nc1nc(C(C)(C)C)cs1)n1cncn1 (stereo not given),4.8
O=c1[nH]nc(C(F)(F)F)n2cccc12,-103.8*
C=CCN1C(=O)C2(NCCc3c2[nH]c2ccc(OC)cc32)c2ccccc21 (stereo not given),-7.7
CC(C)(C)c1nc(SCc2nc(-c3cccc(-n4cccc4)c3)no2)n[nH]1,-80.8*
O=C(O)CNS(=O)(=O)c1ccc(-c2ccccc2)cc1,-3.4
CC(C)c1ccc(S(=O)(=O)N2CCC3(CC2)NCCN=C3NC2CCCCCC2)cc1,-47.0
CC(=O)C(C)(C)OC(=O)NCc1cccs1,31.6
CCc1nc(-c2c(-c3ccccc3)ncn2Cc2cnc(C)cn2)c(C)[nH]1,-8.3
OC(CN1CCNCC1)Cn1c2ccc(Br)cc2c2cc(Br)ccc21 (stereo not given),-73.5*
COc1ccc2[nH]cc(CCNc3ccc(S(=O)(=O)C4CCCCC4)nn3)c2c1,45.4
CCOc1ccc(-c2nc(Cn3c(=O)c4c(C)cc(C)nc4n(Cc4ccco4)c3=O)c(C)o2)cc1,-1.4
CCOc1ncccc1-c1nc(C)cc(NC)n1,7.1
CCOc1ccc(C(=O)NCCc2csc(-c3ccc(OC)cc3)n2)cc1,37.7
Oc1cc(-c2csc3ccccc23)cc2c1OCCN(CCn1cncn1)C2,-32.1
O=C(NC1CCSC1=O)c1sc2ccccc2c1Cl (stereo not given),28.6

# Bioassay records (PubChem BioAssay)
